In the library only some 12% were active in any assay of this set; here they are far more common.
USP30 inh: human USP30 deubiquitinase inhibition; Q70CQ3; purified USP30, Ub-rhodamine cleavage fluorescence; inhibition, % at 25 µM; hit rate 5.3% among 47,000; AID 1645860
USP17 block: human USP17-like deubiquitinase inhibition. purified USP17, Ub-rhodamine cleavage fluorescence, 3 h. inhibition, % at 50 µM. hit rate 6.5% among 47,000
Target sequence (A8MUK1 whole entry, looked up): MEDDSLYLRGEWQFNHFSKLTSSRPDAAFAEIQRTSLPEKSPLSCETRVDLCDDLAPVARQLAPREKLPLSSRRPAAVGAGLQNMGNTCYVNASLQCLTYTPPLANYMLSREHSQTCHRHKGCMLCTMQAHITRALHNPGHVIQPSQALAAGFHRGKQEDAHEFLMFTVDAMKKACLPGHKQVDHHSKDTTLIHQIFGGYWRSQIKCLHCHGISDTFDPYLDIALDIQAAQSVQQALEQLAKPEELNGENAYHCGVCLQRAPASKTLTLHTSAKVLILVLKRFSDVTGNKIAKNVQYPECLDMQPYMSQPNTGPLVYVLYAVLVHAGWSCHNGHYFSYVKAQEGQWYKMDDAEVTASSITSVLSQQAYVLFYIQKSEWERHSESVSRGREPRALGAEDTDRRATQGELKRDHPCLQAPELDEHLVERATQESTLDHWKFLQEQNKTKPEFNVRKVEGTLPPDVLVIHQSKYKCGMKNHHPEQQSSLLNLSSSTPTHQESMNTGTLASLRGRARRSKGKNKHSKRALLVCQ
USP8 inh: human USP8 deubiquitinase inhibition; P40818; purified USP8, Ub-rhodamine cleavage fluorescence, 30 min; inhibition, % at 20 µM; hit rate 4.2% among 47,000; AID 1645853
Numbers stand for hits; - = inactive; . = no result shown. Rule as the data show it: active = inhibition above about 30%; inactive = the rest.

SMILES	USP30 inh	USP17 block	USP8 inh
CC(C)CC(=O)N1CC(C(=O)Nc2ccc(F)cc2)C2(CCOCC2)C1 (configuration not stated)	-	45.6	-
Cn1c(CCC(=O)O)nc2cc(S(=O)(=O)N3CCOCC3)ccc21	-	-	-
O=C(NC1CCCCCC1)c1nc(CCS(=O)(=O)c2ccc(F)cc2)no1	-	-	-
CCc1noc(-c2ccnc(-n3cnc(C(=O)NC4CCCCC4)c3)c2)n1	-	-	-
CNc1nc2c(c(=O)n1-c1ccccc1)CN(C(=O)c1ccncc1)CC2	-	-	-
O=C(NCCc1ccncc1)c1nc2c(o1)CN(CC1CC1)C2	-	-	-
N#Cc1ccc(-c2ccccc2)nc1Oc1ccc(Cl)cc1	-	-	-
Cc1c(-c2cccc(Cl)c2)nc2ccccc2c1C(=O)N1CCCc2ccccc21	-	-	-
COc1ccc(-n2ccn3c(CCC(=O)Nc4ccc(F)cc4)nnc3c2=O)cc1	-	-	-
COc1ccc(-c2[nH]nc3c2C(c2cccc(OC)c2OC)CC(=O)O3)cc1 (configuration not stated)	-	-	-
O=C(Nc1nnc(Cc2ccccc2)s1)c1cc(=O)[nH]c2ccccc12	-	-	-
O=C(c1noc2ccc(S(=O)(=O)Nc3ccccc3F)cc12)N1CCOCC1	-	-	-
COc1ccc(-c2nc(-c3ccc(=O)[nH]c3)no2)cc1F	-	-	-
Cc1sc2ncnc(SCC(=O)c3cc(C)n(Cc4ccco4)c3C)c2c1C	-	39	63
O=C(Cn1c(=O)[nH]c2c(-c3ccccc3)c[nH]c2c1=O)NCc1ccccc1Cl	-	-	41.4
CCCN1C(=O)C2C(C(=O)Nc3ccc(Oc4ccccc4)cc3)C3C=CC2(O3)C1C(=O)NC1CCCCC1 (configuration not stated)	-	-	-
CCOc1ccccc1C(=O)NCc1c(C)noc1C	-	-	-
CCOC(=O)N1CCC(NCc2ccco2)CC1	-	-	-
Cc1ccc(C)c(Cn2nnc3c(=O)[nH]c(C4CCN(S(=O)(=O)c5ccc(S(=O)(=O)NC6CC6)cc5)CC4)nc32)c1	51.6	30.3	-
CSc1ncccc1C(=O)NC1(O)C(=O)c2ccccc2C1=O	46	95	83
O=C(NCc1ccncc1)c1cnc2ccccc2n1	-	-	-
Cc1ccc(NC(=O)C2C3C=CC4(O3)C2C(=O)N(CCc2ccccc2)C4C(=O)NC2CCCCC2)cc1Cl (configuration not stated)	-	-	34
CCCCN1CC(c2nc3ccccc3n2C/C=C/c2ccccc2)CC1=O (configuration not stated)	-	.	-
O=C(CC(NCc1cccnc1)C(=O)O)Nc1cccc(O)c1 (configuration not stated)	-	-	-
Cc1cc(C)c2cc(CN(Cc3cccnc3)C(=O)Nc3ccc(F)cc3)c(=O)[nH]c2c1	-	-	-
SMILES	USP30 inh	USP17 block	USP8 inh
Cc1ccc(CNC(=O)CCc2nc3c(C)nn(-c4ccccc4)c3n(C)c2=O)cc1	-	-	-
CC(Nc1ccc(Oc2ccccc2)cc1)C(=O)Nc1ccc2c(c1)OCCO2 (configuration not stated)	-	-	-
COCC(=O)N1C[C@H](Oc2ccccn2)[C@H]2C[C@@H]1CC[C@H]2OC	-	.	-
Cc1cccc(NC(=O)Cn2c(-n3nc(C)cc3C)nc3c(c2=O)CCC3)c1	-	37.3	-
CN1C[C@H](C(N)=O)[C@@H](c2ccc(CN(C)C(=O)Cn3nnc4ccccc43)cc2)C1	-	-	-
COc1cccc(NC(=O)CCc2nnc3n(CCCOC(C)C)c(=O)c4ccccc4n23)c1	89.3	68.7	80.6
COc1cc(Cl)ccc1Nc1ncc(C(=O)Nc2cc(OC)c(OC)c(OC)c2)c2ccccc12	-	94	33
COc1ccc(CN(C(=O)c2cc(-c3ccc(C)cc3)on2)C2CCS(=O)(=O)C2)cc1 (configuration not stated)	50	-	-
CC(C)(C)n1cc(C(=O)N2CCCCCC2c2ccncc2)cn1 (configuration not stated)	-	-	-
Cc1nc2ncnn2c2c1CCN2CCN1CCCCC1	.	-	-
O=C(NC[C@]1(O)CCN(C2CCCCC2)C[C@H]1O)c1cnccn1	-	-	-
Cc1ccc(NC(=O)Nc2ccc(C)n(CC(=O)Nc3ccc(C)cc3C)c2=O)cc1	74	79	69
COc1ccc(NC(=O)c2cccnc2Nc2ccc(OC)cc2)cc1	-	-	-
Cc1nc(SCC(=O)Nc2ccc(C)c(Cl)c2)c2oc3ccccc3c2n1	39.3	43.7	-
O=c1[nH]c(-c2ccncc2)nc2c1CCN(Cc1ccccc1Cl)C2	-	-	-
O=C(CSc1ncn(-c2ccccc2)n1)Nc1ccc(Cc2ccncc2)cc1	39.4	41.1	-
COc1ccc(/C=C/C(=O)Nc2cc(C)ccn2)cc1	-	-	-
Cc1ccc(C)c(Cn2nnc3c(=O)[nH]c(C4CCN(S(=O)(=O)c5ccc(S(=O)(=O)NC6CCCC6)cc5)CC4)nc32)c1	-	-	-
NC(=O)c1ccccc1NC(=O)COc1ccc2c(c1)oc(=O)c1ccccc12	-	-	55
Cc1ccc(NC(=O)CSc2nnc(-c3ccncc3)o2)cc1C	-	-	-
Cc1nc2cc(N3CCC(C(=O)N4CCN(c5ccccn5)CC4)CC3)cnc2nc1C	-	-	-
O=C(CCc1nnc2n(Cc3ccccc3Cl)c(=O)c3ccccc3n12)NC1CC1	-	-	-
O=C1CC(c2ccc(Cl)cc2)n2nc(NC(=O)c3ccc4c(c3)OCO4)nc2N1 (configuration not stated)	-	-	-
O=C(Nc1ccccc1Br)c1ccn(COc2ccccc2F)n1	34	65	-
Cn1c(C(=O)N2CCCCC2c2ncc(Cc3cccc(F)c3)o2)cc(=O)n(C)c1=O (configuration not stated)	-	-	-
CCN(CC)c1ccc(C(=O)CN2CCC(S(=O)(=O)c3ccc(-c4ccco4)cc3)CC2)cc1	-	31	-
Cc1nc(SCC(=O)Nc2ccc(Cl)cc2)c2sc3nc4c(cc3c2n1)COC(C)(C)C4	-	-	-
COc1ccc(CN(C(=O)c2cc(-c3ccccc3)on2)C2CCS(=O)(=O)C2)cc1 (configuration not stated)	-	-	-
Cc1ccnc2nc(C(=O)Nc3nc4c(s3)CCCC4)nn12	-	-	-
O=C(CSc1nc(-c2ccccc2)c2ccccc2n1)NCCc1ccccc1	-	31	-

Source: PubChem BioAssay
